The text below walks through data of PubChem BioAssay AID1159580 (chemical genetic matrix, 2015).

About 2,000 (36%) of roughly 5,500 compounds were called active. Inconclusive results (about 18%) are left out. The list shows a part of the results. Unmarked numbers belong to inactive results. Rule as the data show it: active = normalized growth mostly below about 0.91 (no sharp cut-off); inconclusive = no clear call, values can overlap the other calls; inactive = mostly above about 0.92.

The experiment in a line: chemical genetic growth profiling, strain panel (AID 1159580).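 Also: tested at 20 µM; growth read once vehicle control cultures reached saturation at 30 °C; 1 = growth at the plate median or of vehicle wells; lower values mean less growth of the strain.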 The note with it: S. cerevisiae deletion strains, growth OD.

On to `C[C@H](Cc1ccc(O)c(O)c1)[C@@H](C)Cc1ccc(O)c(O)c1`, for which the normalized growth runs as follows: (locus YAL013W, strain DEP1, active compounds read low) 0.783 (active); (locus YAL040C, strain CLN3, active compounds read low) 1.07; (locus YCL061C, strain MRC1 (second series), active compounds read low) 0.811 (active); (locus YDR363W, strain ESC2, active compounds read low) 0.745 (active); (locus YER002W, strain NOP16, active compounds read low) 0.979; (locus YGR078C, strain PAC10, active compounds read low) 0.986. The normalized growth is, setting by setting: (locus YNL153C, strain GIM3, active compounds read low) 0.863; (locus YNL175C, strain NOP13, active compounds read low) 0.946; (locus YNL197C, strain WHI3, active compounds read low) 0.969; (locus YNL224C, strain SQS1, active compounds read low) 0.966; (locus YNL322C, strain KRE1, active compounds read low) 0.478 (active); (locus YOR083W, strain WHI5 (second series), active compounds read low) 0.925. The normalized growth reads like this: (locus YPL055C, strain LGE1, active compounds read low) 0.77 (active); (locus YPL241C, strain CIN2, active compounds read low) 0.578 (active).
